Screens (PubChem)
HSF1 inh: HSF1 inhibition. NIH3T3-HGL HSE-luciferase, MG132-induced, luminescence 8 h; stronger effect = lower value. activity change, negative = inhibition, % at 7.5 µM (by protocol). 300,000 tested, 0.77% active;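 active = more than half of replicate wells show activity change below -50%, luminescence cut by over half; inconclusive = some wells, but at most half, below -50%; inactive = no replicate well below -50%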;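 also: luciferase reports HSF-1 transcriptional activity via heat shock element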
AHR activator: activators of human aryl hydrocarbon receptor | P35869 | AHR-responsive luciferase reporter cells, luminescence | activation, % at 5 µM | 320,000 tested, 2.5% active; in the data active = activation above about 47%
FXN GAA850 act: increases GAA850 frataxin promoter reporter activity; HEK293 lucGAA850 FXN promoter luciferase reporter, 24 h; percent of 10 µM SAHA response; activation, % at 6 µM; 360,000 tested, 0.56% active; AID 540364;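 active = activation above the average of all compounds screened plus 3 SD, cutoff fixed separately per campaign, cut at about 7.5% in these data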
DAX1 inh: inhibits human nuclear receptor DAX1; P51843; HEK293 Gal4-DAX1 luciferase reporter, luminescence; inhibition, % at 6.75 µM; 340,000 tested, 0.99% active;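 active = inhibition above the mean over all tested compounds plus 3 SD, cut at about 4.2% in these data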;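 also: inhibition shows as a rise in luminescence from relieved DAX1 repression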
Target sequence (P51843 207-470 limits assumed): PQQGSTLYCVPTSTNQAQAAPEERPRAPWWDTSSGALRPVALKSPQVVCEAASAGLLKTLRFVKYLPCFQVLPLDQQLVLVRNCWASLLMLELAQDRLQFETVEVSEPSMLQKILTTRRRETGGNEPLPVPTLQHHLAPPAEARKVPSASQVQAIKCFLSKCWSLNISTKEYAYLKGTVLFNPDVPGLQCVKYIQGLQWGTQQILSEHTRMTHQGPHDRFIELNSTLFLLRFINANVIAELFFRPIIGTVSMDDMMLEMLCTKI
HSF-1 act: increases HSF-1 driven luciferase reporter signal | NIH3T3-HGL HSF-1 luciferase reporter, MG132, 8 h; 100% = twice DMSO control signal | 300,000 tested, 1.7% active | AID 504408 | activation, % at 9 µM;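 active = mean replicate activation of at least 50% with a set share of replicates each reaching 50%; inconclusive = only one of those two conditions met; inactive = mean below 50% and too few replicates reaching it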
Numbers stand for hits; – = inactive; ? = inconclusive; · = no result given. Most compounds without a hit are left out; they make up all but 5.4% or so of the library.

SMILES	HSF1 inh	AHR activator	FXN GAA850 act	DAX1 inh	HSF-1 act
Cc1oc(-c2ccccc2Cl)nc1CS(=O)CC(=O)NCc1ccccc1Cl (stereo not given)	–	–	–	–	–
Cc1ccc2oc(-c3cccc(NC(=O)c4ccc(Br)o4)c3)nc2c1	–	59.5	–	–	–
Cc1ccc(CNC(=O)CSc2c3c(nc4ccc(Cl)cc24)CCCC3)o1	–	–	–	–	120
CCOC(=O)c1ccc(NC(=O)COc2ccc(CNCCO)cc2OCC)cc1	–	–	–	–	–
COc1ccc(C(CC(=O)Nc2nccs2)n2cccc2)cc1 (stereo not given)	–	–	–	–	58
O=C(NCc1nnnn1-c1ccc(F)cc1)c1ccc(S(=O)(=O)N2CCOCC2)cc1	·	·	–	–	·
C=CCSc1nc2ccccc2n1C(=O)/C=C/c1cc(OC)c(OC)c(OC)c1	-63.8	–	–	–	–
CCn1nc(NC(=O)c2ccco2)c2cc3cc(C)ccc3nc21	–	53	–	–	–
Nc1ccc2oc(-c3cccc4ccccc34)nc2c1	–	53.2	–	–	–
CCOC(=O)N1CCN(S(=O)(=O)c2c[nH]c(C(=O)OC)c2)CC1	–	–	–	–	–
CC1CCN(CCCNC(=O)c2cc3c(=O)n(C)c4ccccc4c3n2C)CC1	–	–	–	6.0	–
COc1ccc2cc(C(=O)C3CCCN(C(=O)c4cncs4)C3)ccc2c1 (stereo not given)	–	59	–	–	–
CCc1ccccc1NS(=O)(=O)c1cc2c3c(c1)CCN3C(=O)CC2	–	·	–	–	62
CCOc1cc(C(=O)NCc2ccccc2)ccc1OCC(=O)N1CCOCC1	-77.1	–	–	–	–
Cc1nn(-c2ccc(Cl)cc2)c(=O)c2ccccc12	–	53.9	–	–	–
Cc1ccc(OCC(=O)N(Cc2ccccc2)c2c(N)n(Cc3ccccc3)c(=O)[nH]c2=O)c(C)c1	–	–	–	–	–
O=C(NCc1ccco1)c1cc(-c2ccc3c(c2)OCO3)on1	–	–	–	–	71
CCC1CCCCN1CCCNC(=O)CSc1nc2nc(C)c(Cc3ccc(C)cc3)c(C)n2n1 (stereo not given)	-66	–	–	–	–
COc1ccc(Br)cc1C(=O)Nc1ccccc1N1CCCC1	–	–	–	–	–
CCOC(=O)CSc1ccc(C(=O)Nc2ccc(Cl)cc2)cn1	–	57.6	–	–	–
Nc1c(-c2n[nH]c(=S)n2-c2ccc(Cl)cc2Cl)cnn1-c1ccccc1	–	–	–	–	–
CCOC(=O)c1csc(NC(=O)CCSc2ccccc2)n1	·	–	–	–	·
CN(C(=O)c1ccccc1C(=O)OCC(=O)Nc1ccc(OC(F)F)cc1)c1ccccc1	·	–	–	–	·
C=CCNC(=S)Nc1c(C(=O)OC)[nH]c2cc(OC)ccc12	–	77	–	–	–
Cc1ccccc1-c1cc(C(=O)O)n(CC2CC(c3cccnc3)=NO2)n1 (stereo not given)	·	–	–	–	·
SMILES	HSF1 inh	AHR activator	FXN GAA850 act	DAX1 inh	HSF-1 act
Cn1nc([N+](=O)[O-])c(C(C#N)c2nc3ccccc3n2C)c(Cl)c1=O (stereo not given)	–	74	–	–	61
Nc1cccc2c1C(=O)N(c1ccccc1)C2=O	–	49	–	–	–
COc1ccc(OCC(=O)N2CCN(c3cccc(C(F)(F)F)c3)CC2)cc1	-87	–	–	–	–
COc1ccc(-c2csc(N)n2)cc1F	–	–	–	4.8	–
COc1ccccc1NC(=S)NC(=O)CCc1ccccc1	–	–	–	–	–
COc1ccc2c(c1)CC/C2=N\OC(=O)c1cccc(C)c1	–	–	–	–	65
CCOc1cc(/C=N/NC(=O)C(C)Sc2ccccc2)ccc1O (stereo not given)	–	–	–	–	–
COc1cc(NC(=O)c2cccnc2)c(Cl)cc1NC(=O)c1ccccc1	–	75.3	–	–	–
CC[n+]1c(/C=C/Nc2ccccc2)oc2ccccc21	–	109	–	–	–
CCOC(=O)C1=C(C)N=C2c3ccccc3C(=O)C2C1c1ccc(Cl)cc1 (stereo not given)	–	–	–	–	–
CN(C)S(=O)(=O)Oc1cccc(C(=O)Nc2ccc([N+](=O)[O-])cc2)c1	–	–	–	–	–
CC(C)[C@H](N)C(=O)NC[C@H]1CC[C@H](C(=O)N[C@@H](Cc2ccccc2)C(=O)O)CC1	-63	–	–	–	–
O=C(c1cccs1)N1CCN(c2ccc(Cl)cc2)CC1	–	–	–	–	–
COc1ccc(C2NC(=S)N3C(c4ccc(OC)cc4)NC(=S)N23)cc1 (stereo not given)	–	–	–	–	–
CCOc1ccccc1NC(=O)c1cc(=O)[nH]c2ccc(S(=O)(=O)N3CCOCC3)cc12	·	57	–	–	·
CCn1nc(NC(=O)c2ccncc2)c2cc3cc(C)ccc3nc21	–	62	–	–	–
COc1cccc(/C=N/n2c(=S)n(C)c3ccccc32)c1OC	–	–	–	–	–
CC(=O)NCCC(=O)Nc1nc(-c2c[nH]c3ccccc23)cs1	–	·	–	–	–
COc1ccc(Nc2nc3ccccc3s2)cc1	·	–	–	4.3	·
CC(c1ccco1)N(C(=O)C12CC3CC(CC(C3)C1)C2)c1ccccn1 (stereo not given)	–	–	–	–	–
CCOc1ccccc1-c1ccc2nccn2c1	·	·	–	·	·
CSc1ccccc1C(=O)C1CCCN(S(=O)(=O)c2c(C)noc2C)C1 (stereo not given)	–	–	–	–	–
COc1ccc(-n2nc(C(=O)NCC(=O)N3CCC(C)CC3)c3ccccc3c2=O)cc1Cl	–	–	–	–	–
COc1ccc(-c2cn3nc(C)c(C)nc3n2)cc1OC	·	–	–	–	·
N#Cc1cccc(S(=O)(=O)NNC(=O)C23CC4CC(CC(C4)C2)C3)c1	·	–	–	–	·
SMILES	HSF1 inh	AHR activator	FXN GAA850 act	DAX1 inh	HSF-1 act
COc1ccccc1CNC(=O)C(C)NS(=O)(=O)c1ccc(Br)cc1 (stereo not given)	-73	–	–	–	–
CCOC(=O)c1[nH]ncc1CN1CCN(Cc2ccc(C)cc2)C(CCO)C1 (stereo not given)	–	–	–	–	–
N/C(=N\c1nc2c(c(=O)[nH]1)CCC2)Nc1ccccc1	–	–	–	–	–
Clc1ccc(C=NN2CCCCCC2)cc1Cl	·	·	–	–	·
CCCCCCCN1CCC(=O)N([C@H](CO)CC(C)C)CC1	–	–	–	–	–
O=C(CCNc1ccc(Br)cc1)c1cccc([N+](=O)[O-])c1	–	–	–	–	66
Cc1cc(C(=O)CSc2n[nH]c(N)n2)c(C)n1C1CC1	–	–	–	–	–
CCNC(=O)COC(=O)c1csc2c1CCCC2	–	–	–	–	–
C/C(=N\Nc1cc(N2CCOCC2)ncn1)c1cccc([N+](=O)[O-])c1	–	–	–	–	–
Cc1ccc(C#N)c(SCc2nnc(-c3ccc(Cl)cc3)o2)n1	-84.0	–	–	–	–
O=c1oc2ccccc2cc1-c1nc2c(s1)CCCC2	–	94.8	–	–	–
